BAZ2B inh: inhibitors of human BAZ2B bromodomain; Potency, µM (titrated, usually from 114 µM), without a hit: at the top dose activity change, negative = inhibition, usual class: inhibitors; AID 504333; AlphaScreen BAZ2B-H3K14Ac peptide displacement; 360,000 compounds, 4.4% hits; also: % is scaled to controls: 0 for no effect and ±100 for the full control effect; nearly all actives have a fitted effect of over 60% in size
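BAZ2B 50 nM plus b-H3(5-23)K14Ac 50 nM, PBS pH 7.4/0.01% Tween-20, 30 min RT; compound added (max 110 uM), 30 min RT; streptavidin donor/Ni-chelate acceptor beads 10 ug/mL final, 20 min dark; AlphaScreen read.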
L3MBTL1 block: blocks human L3MBTL1. Q9Y468. AlphaScreen L3MBTL1–H3K9me1 peptide binding. 230,000 compounds, 0.66% hits. Potency, µM (titrated, usually from 57.1 µM), inactives show at the top dose activity, negative = inhibition, actives largely listed as inhibitors. AID 485360; also: % is scaled to controls: 0 for no effect and ±100 for the full control effect; nearly all actives have a fitted effect of over 60% in size
Target sequence (Q9Y468 whole entry, looked up): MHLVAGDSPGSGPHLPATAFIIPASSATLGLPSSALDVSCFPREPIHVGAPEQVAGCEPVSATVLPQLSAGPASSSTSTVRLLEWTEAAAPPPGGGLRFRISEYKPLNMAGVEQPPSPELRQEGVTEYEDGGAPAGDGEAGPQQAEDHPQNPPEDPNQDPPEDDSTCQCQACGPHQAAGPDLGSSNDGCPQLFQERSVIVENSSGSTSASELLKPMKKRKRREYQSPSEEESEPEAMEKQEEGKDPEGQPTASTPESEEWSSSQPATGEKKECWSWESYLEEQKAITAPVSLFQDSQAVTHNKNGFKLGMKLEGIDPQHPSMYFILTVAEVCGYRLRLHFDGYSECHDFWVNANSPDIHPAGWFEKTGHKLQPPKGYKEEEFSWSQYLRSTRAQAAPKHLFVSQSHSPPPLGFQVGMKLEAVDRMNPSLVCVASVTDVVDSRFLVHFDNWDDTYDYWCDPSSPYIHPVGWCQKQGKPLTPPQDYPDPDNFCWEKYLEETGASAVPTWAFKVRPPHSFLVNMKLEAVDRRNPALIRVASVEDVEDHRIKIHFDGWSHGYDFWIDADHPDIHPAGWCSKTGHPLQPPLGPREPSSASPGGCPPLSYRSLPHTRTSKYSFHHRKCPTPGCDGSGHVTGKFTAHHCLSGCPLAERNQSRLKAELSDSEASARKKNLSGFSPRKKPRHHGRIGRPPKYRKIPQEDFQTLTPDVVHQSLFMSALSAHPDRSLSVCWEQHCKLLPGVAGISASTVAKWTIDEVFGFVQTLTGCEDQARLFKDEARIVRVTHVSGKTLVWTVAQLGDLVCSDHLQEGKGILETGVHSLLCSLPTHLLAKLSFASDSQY
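Displacement of a biotinylated histone H3(1-15) peptide monomethylated at Lys9 (75 nM) from L3MBTL1 (50 nM) was measured by AlphaScreen after a 30 min room-temperature compound incubation; cefsulodin titration served as intraplate control.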
Sfp inh: Sfp phosphopantetheinyl transferase inhibition. Q9F4F7. Biochemical Sfp PPTase activity, qHTS. Potency, µM, for the others: largest response in the series, negative = inhibition, hits mostly inhibitors. 310,000 compounds, 3.5% hits. AID 1490;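 also: the enzyme is Sfp with the accession as filed and its product quenches rhodamine fluorescence; 0% = enzyme reaction without inhibitor and -100% = no enzyme wells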
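After 15 min at room temperature with compound, 15 nM Sfp received 5 uM rhodamine-CoA plus 12.5 uM BHQ-2-ybbR (50 mM Hepes pH 7.6, 10 mM MgCl2). Rate came from the fluorescence difference over 30 min, ex 525/em 598 nm.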
HP1b chromo inh: HP1-beta chromodomain-methylated histone interaction inhibition; P83916; AID 540317; AlphaScreen HP1-beta / biotin-H3K9me3 peptide binding; Potency, µM (highest dose often 114 µM), for the others: at the top dose activity change, negative = inhibition, actives largely listed as inhibitors; 390,000 compounds, 0.56% hits; also: nearly all actives have a fitted effect of over 70% in size
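HP1-beta protein (50 nM final) preincubated 30 min at room temperature with biotinylated H3(1-18)K9me3 peptide (50 nM) in PBS pH 7.4, 0.01% Tween-20, then compound added for 30 min. AlphaScreen streptavidin donor/nickel chelate acceptor beads (10 ug/mL final), 30 min dark, luminescence read.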
G9a block: blocks human histone lysine methyltransferase G9a | Q96KQ7 | G9a H3K9 monomethylation, AlphaScreen, 2 h | Potency, µM (titrated, usually from 102 µM), without a hit: top-dose activity, negative = inhibition, usual class: inhibitors | 350,000 compounds, 8.8% hits; also: % is scaled to controls: 0 for no effect and ±100 for the full control effect; nearly all actives have a fitted effect of over 75% in size
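G9a (20 nM) preincubated 15 min RT with compounds, then 500 nM biotinylated H3K9 peptide and 20 uM SAM added; 2 h RT reaction. Monomethyl-H3K9 product detected by AlphaScreen with anti-H3K9me1 antibody, streptavidin donor and anti-rabbit IgG acceptor beads.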
JMJD2A Tudor inh: JMJD2A Tudor domain (human) inhibition; O75164; 390,000 compounds, 4.4% hits; Potency, µM (series often up to 114 µM), for inactives: at the top dose activity change, negative = inhibition, usual class: inhibitors; AlphaScreen JMJD2A-Tudor / H3K4me3 peptide binding; also: % is scaled to controls: 0 for no effect and ±100 for the full control effect; nearly all actives have a fitted effect of over 50% in size
* marks the source's active call; other numbers are inactive results; [ ] = dose if it differs, or a comment. Sampled rows, rich in hits. Any-hit rate of the full collection: about 12%. Calls follow the shape of the dose curve; as a rule, active = well fitted curve in the direction sought with a large enough effect; inconclusive = small, poorly fitted or top-dose-only effect, or another doubt; inactive = no such curve, though single readings can be large; an effect the other way counts as inactive or inconclusive. Potency is read from the fitted curve at half-maximal effect.

CSc1ncccc1C(=O)NCC1CCCCC1 was read as L3MBTL1 block -3%, Sfp inh 13%, HP1b chromo inh 45%, G9a block -2% and JMJD2A Tudor inh 1%.
For Cc1nn(-c2ccccc2)c2c1C(c1ccco1)C(C#N)=C(N)O2 (stereo not drawn) the results were BAZ2B inh 40µM*, L3MBTL1 block -30%, Sfp inh -27%, HP1b chromo inh -39%, G9a block 40µM* and JMJD2A Tudor inh 63µM*.
For CC(=O)NCCNC(=O)c1ccc(Sc2ccccc2)c([N+](=O)[O-])c1 the results were BAZ2B inh -29%, Sfp inh 7%, HP1b chromo inh 35%, G9a block -11%[59 µM] and JMJD2A Tudor inh -22%.
`O=C(Cc1nn[nH]n1)NCc1ccccc1Cl` gave BAZ2B inh 50µM*, L3MBTL1 block inconclusive, Sfp inh 10%, HP1b chromo inh 30%, G9a block -6%[12.7 µM] and JMJD2A Tudor inh -7%.
For Cc1nc(NC(=O)c2ccccc2)sc1-c1csc(Nc2ccc(Cl)cc2)n1 the results were BAZ2B inh -38%[57.1 µM], L3MBTL1 block -3%, Sfp inh 12% and G9a block 45µM*.
`O=c1[nH]cnc2c1ncn2[C@H]1C[C@H](O)[C@@H](CO)O1` gave HP1b chromo inh 18%[57 µM] and JMJD2A Tudor inh -2%[57.1 µM].
O=S(=O)(NNc1cccc(Cl)n1)c1ccc(Cl)cc1 was read as BAZ2B inh -8%, Sfp inh 40µM*, HP1b chromo inh -2% and JMJD2A Tudor inh -6%.
For O=C(Nc1sc2c(c1C(=O)Nc1ccccc1Cl)CCCC2)c1ccccc1F the results were BAZ2B inh 13%, HP1b chromo inh 30%, G9a block inconclusive and JMJD2A Tudor inh 14%.
For COc1cccc(NC(=O)CCNS(=O)(=O)c2ccc3c(c2)CCCC(=O)N3)c1 the results were BAZ2B inh -9%, HP1b chromo inh -9%, G9a block 1%[59 µM] and JMJD2A Tudor inh -6%.
Cc1ccccc1NC(=O)CC1SC(=O)N(c2ccccc2)C1=O (stereo not drawn) was read as BAZ2B inh inconclusive, Sfp inh inconclusive, HP1b chromo inh -14%, G9a block inconclusive and JMJD2A Tudor inh -15%[11.4 µM].
COC(=O)C(NNc1ccccc1)(NC(=O)c1cccc(F)c1)C(F)(F)F (stereo not drawn) was read as BAZ2B inh inconclusive, Sfp inh inconclusive, HP1b chromo inh 35%, G9a block 2.2µM* and JMJD2A Tudor inh -11%.
CCN(Cc1cc(=O)n2cc(Cl)c(C)c(Cl)c2n1)Cc1nc2ccccc2c(=O)[nH]1 was read as L3MBTL1 block 2%, Sfp inh -8%, HP1b chromo inh -4%, G9a block 50µM* and JMJD2A Tudor inh -14%[57.1 µM].
`O=C(NCc1ccccn1)c1coc(=O)c(Br)c1` gave BAZ2B inh 18µM*, L3MBTL1 block 14µM*, Sfp inh inconclusive, HP1b chromo inh 25%, G9a block inconclusive and JMJD2A Tudor inh inconclusive.
Screening CCn1c(C)nc2cc(C(=O)NNC(=S)NC(=O)c3ccccc3)ccc21 returned BAZ2B inh -1%, L3MBTL1 block 56%, Sfp inh 18%, HP1b chromo inh 31%, G9a block 18µM* and JMJD2A Tudor inh -22%.
Screening COc1ccccc1CNC(=O)CS(=O)(=O)c1ccc(C)cc1 returned BAZ2B inh 0%, Sfp inh 1%, HP1b chromo inh 22%, G9a block 79µM* and JMJD2A Tudor inh -16%.
Screening Nn1c(Cc2ccccc2F)n[nH]c1=S returned BAZ2B inh -22%, L3MBTL1 block -6%, Sfp inh inconclusive, HP1b chromo inh 24%, G9a block 20µM* and JMJD2A Tudor inh 3.2µM*.
Screening CC(=O)c1ccc(-n2nnnc2SCC(=O)NC2CCCCC2)cc1 returned BAZ2B inh -3%, Sfp inh inconclusive, HP1b chromo inh -13%, G9a block 35µM* and JMJD2A Tudor inh -8%.
Screening FC(F)(F)c1ccc(CN2C[C@@H]3C(c4ccc(C(F)(F)F)cc4)C4(c5ccccc5)CC3(C4)[C@H]2c2ccccc2)cc1 (stereo partly drawn) returned Sfp inh 9%.
Screening O=C(CSc1c2c(nc3ccc(Cl)cc13)CCCC2)N1CCN(c2ccc(Cl)cc2)CC1 returned HP1b chromo inh 21%, G9a block -46%[59 µM] and JMJD2A Tudor inh -19%.
`CCCCC(=O)Nc1cccc(NC(=S)NC(=O)C(C)C)c1` gave BAZ2B inh 1%, L3MBTL1 block 8%, Sfp inh inconclusive, HP1b chromo inh 5%, G9a block 28µM* and JMJD2A Tudor inh inconclusive.
For CCc1ccc(CN2C(=O)c3ccccc3C2C(=O)NC2CCCCCC2)cc1 (stereo not drawn) the results were BAZ2B inh 0%, HP1b chromo inh 10%, G9a block -27%[59 µM] and JMJD2A Tudor inh -11%.
Cc1cc2oc(C(=O)Nc3sc4c(c3C(=O)NCc3ccccc3)CCCC4)cc(=O)c2cc1C was read as BAZ2B inh -1%, HP1b chromo inh 9%, G9a block -5%[59 µM] and JMJD2A Tudor inh -14%.
For COc1ccc(CCN(C)C(=O)c2cc(-c3ccccc3)nc3ccccc23)cc1OC the results were BAZ2B inh inconclusive, Sfp inh -15%, HP1b chromo inh 25%, G9a block 40µM* and JMJD2A Tudor inh -9%.
`CN1CCN(C(=O)c2ccc(NS(=O)(=O)c3cccc([N+](=O)[O-])c3)cc2)CC1` gave BAZ2B inh 3%, L3MBTL1 block 7%, HP1b chromo inh -4%, G9a block 45µM* and JMJD2A Tudor inh -13%.
CCOc1ccc(NC(=O)Cc2ccc(NC(=O)N3CCCCc4ccccc43)cc2)cc1 was read as BAZ2B inh -23%, HP1b chromo inh 12%, G9a block 15%[59 µM] and JMJD2A Tudor inh -25%.
For CCOC(=O)c1cnc2ccc(C(=O)OC)cc2c1Nc1ccc(N2CCOCC2)cc1 the results were BAZ2B inh 18µM*, HP1b chromo inh inconclusive, G9a block 13µM* and JMJD2A Tudor inh 50µM*.
COc1ccc(NCc2cc3cc4c(cc3n(CC(=O)Nc3ccccc3)c2=O)OCO4)cc1 was read as BAZ2B inh -35%, HP1b chromo inh 14%, G9a block inconclusive and JMJD2A Tudor inh -34%.
`C=CCn1c(CCC(=O)O)ccc1-c1ccc(OC)cc1` gave BAZ2B inh inconclusive, L3MBTL1 block -4%[11.4 µM], Sfp inh 0%, HP1b chromo inh -7%, G9a block inconclusive and JMJD2A Tudor inh inconclusive.
Screening CCC/C=C(\CCC)C(NC(=O)c1ccc(C(F)(F)F)cc1)c1ccc(C(F)(F)F)cc1 (stereo not drawn) returned Sfp inh 17%.
`CN(C)c1ccc(CNC(=O)CN2C(=O)CSc3ccc(S(=O)(=O)N4CCCC4)cc32)cc1` gave BAZ2B inh inconclusive, HP1b chromo inh -23%, G9a block 11µM* and JMJD2A Tudor inh inconclusive.
